In PubChem BioAssay AID602295 (Broad Institute, 2012):
Calls of active or inactive are those of the source.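 The calls were made as follows: active = every separate test run called active, meaning the signal drops and a potency is fitted within twice the top valid dose; inconclusive = runs disagree, poor fit, or flat partial inhibition; inactive = all runs inactive, flat, opposite direction or too weak.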

Target: Mitogen-activated protein kinase 3 (Homo sapiens) (UniProt P27361)
Assay: inhibition of MAPK3 kinase activity – biochemical, ADP-Glo luminescence, cherry pick, set 2, selectivity assay for Dyrk1A inhibitor NFAT project, dose response (AID 602295)
Conditions: ERK1 kinase, 120 min; series mostly up to 10 µM; activity change, negative = inhibition: at the top concentration

Mitogen-activated protein kinase 3 (Homo sapiens), sequence (P27361 whole entry, looked up): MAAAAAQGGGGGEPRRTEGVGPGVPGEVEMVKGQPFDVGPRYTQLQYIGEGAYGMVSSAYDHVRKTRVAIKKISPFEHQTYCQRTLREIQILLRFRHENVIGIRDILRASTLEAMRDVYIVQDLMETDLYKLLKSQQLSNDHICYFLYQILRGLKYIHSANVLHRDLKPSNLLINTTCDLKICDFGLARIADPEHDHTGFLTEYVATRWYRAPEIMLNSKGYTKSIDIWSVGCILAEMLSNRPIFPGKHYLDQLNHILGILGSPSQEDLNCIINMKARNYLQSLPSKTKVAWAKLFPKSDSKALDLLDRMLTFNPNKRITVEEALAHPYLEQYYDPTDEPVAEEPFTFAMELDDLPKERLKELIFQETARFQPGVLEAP

Activity change, negative = inhibition, inactive:
Cc1noc(CN(C)c2ncnc3ccc(-c4ccc5c(c4)OCO5)cc23)n1 24.3%, CC(=O)Nc1ccc(SCc2ncc(-c3ccccc3)o2)cc1 -22.2%, O=C(Nc1nc(-c2ccncc2)cs1)c1ccco1 -15.8%, CCN(Cc1cccs1)c1ncnc2ccc(-c3ccc4c(c3)OCO4)cc12 13.5%, c1cncc(CNc2nccc(-c3ccc4[nH]ncc4c3)n2)c1 -16.2%, O=C(Nc1nc(-c2ccc3c(c2)OCCO3)cs1)c1ccco1 22.4%, Cc1c(-c2ccnc(NCc3ccc(Cl)cc3)n2)sc(=O)n1C 18.4%, O=C(CSc1nnnn1-c1ccc(O)cc1)Nc1ccc(N2CCOCC2)c(Cl)c1 14.9%, CN(Cc1cccs1)c1ncnc2ccc(-c3ccc4c(c3)OCO4)cc12 19.4%, COc1ccc(-c2cc(NCCc3ccncc3)n3ncnc3n2)cc1 -2.17%, CCCC(=O)Nc1nc(-c2ccc3c(c2)OCCO3)cs1 -24.3%, Clc1ccc(CNc2nccc(-c3ccc4c(c3)OCO4)n2)cc1Cl 33.6%, CN(C)S(=O)(=O)c1ccc(Cl)c(C(=O)Nc2cccc3ncccc23)c1 4.43%, Fc1cccc(Nc2nc(-c3ccncc3)nc3ccccc23)c1 10.8%, Cc1nc(CN(C)c2ncnc3ccc(-c4ccc5c(c4)OCO5)cc23)cs1 9.05%, COc1cccc(Nc2ncnc3ccccc23)c1 4.09%, FC(F)(F)c1cccc(Nc2nccc(-c3ccc4c(c3)OCO4)n2)c1 5.81%, CC(Nc1nc(-c2cccnc2)nc2ccccc12)c1ccc(F)cc1 (configuration not stated) 22.1%, CCOC(=O)c1ccc2ncc(C(=O)OCC)c(Nc3ccc(N4CCOCC4)cc3)c2c1 -13.7%, COc1ccc(-c2[nH]ncc2-c2ccc3c(c2)OCCO3)c(O)c1 1.76%, Cc1cc(NCCCn2ccnc2)n2ncc(-c3ccc(Cl)cc3)c2n1 19.3%, COc1ccc(-c2nccc(NCc3ccc(C)cc3)n2)cc1 -1%, Cc1ccsc1CNc1ncnc2ccc(-c3ccc4c(c3)OCO4)cc12 1.53%, Cc1nc(N)sc1-c1csc(Nc2ccccc2)n1 -26.4%, c1csc(CCNc2ncnc3ccc(-c4ccc5c(c4)OCO5)cc23)c1 -4.93%, Cc1ccc(CN(C)c2ncnc3ccc(-c4ccc5c(c4)OCO5)cc23)o1 21.6%, Cc1c(-c2ccnc(NCc3cccnc3)n2)sc(=O)n1C -13.9%, Fc1c(-c2ccc3ncnc(NCc4cccs4)c3c2)ccc2c1OCO2 15.5%, CN(C)c1ccc(-c2nccc(NCc3cccs3)n2)cc1 -15.6%, CN(C)S(=O)(=O)c1ccc(NC(=O)c2cc3ccccc3o2)cc1 22.8%, Brc1ccc(CNc2nccc(-c3ccc4c(c3)OCO4)n2)cc1Br 23.2%

outcome, inactive:
CCOC(=O)c1ccc(-c2ccc3ncnc(NCc4ccc(C)o4)c3c2)o1
